Experimental data taken from PubChem BioAssay (NCI).
This is part of a sample that, as a whole, favours compounds with a hit. Of some 83,000 tested, about 20% had one in any assay.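 A percent growth of 40 corresponds to 60% growth inhibition; 0 means no net growth; -100 means all cells died. Active threshold: below 10.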 Active and inactive are the calls of the source.

Columns and labels:
Experiment in all cases: NCI-60 one-dose screen, 48 h (100 = growth as untreated, 0 = no growth, -100 = all killed)
Details in all cases: 10 µM
RPMI-8226 leukemia = tested on: RPMI-8226 leukemia
OVCAR-8 ovarian = tested on: OVCAR-8 ovarian
OVCAR-5 ovarian = tested on: OVCAR-5 ovarian
OVCAR-4 ovarian = tested on: OVCAR-4 ovarian
SK-OV-3 ovarian = tested on: SK-OV-3 ovarian
IGROV1 ovarian = tested on: IGROV1 ovarian
OVCAR-3 ovarian = tested on: OVCAR-3 ovarian
HS 578T breast = tested on: HS 578T breast
NCI/ADR-RES ovarian = tested on: NCI/ADR-RES ovarian
T-47D breast = tested on: T-47D breast
MDA-MB-435 melanoma = tested on: MDA-MB-435 melanoma
SW-620 colon = tested on: SW-620 colon
MCF7 breast = tested on: MCF7 breast
HCT-116 colon = tested on: HCT-116 colon
HCC-2998 colon = tested on: HCC-2998 colon
KM12 colon = tested on: KM12 colon
BT-549 breast = tested on: BT-549 breast

Measured: growth

CC/C(C)=C(\C)C(=O)O
inactive: RPMI-8226 leukemia 107% | OVCAR-8 ovarian 103% | OVCAR-5 ovarian 112% | OVCAR-4 ovarian 118% | SK-OV-3 ovarian 91.9% | IGROV1 ovarian 104% | OVCAR-3 ovarian 105% | HS 578T breast 100% | NCI/ADR-RES ovarian 108% | T-47D breast 100% | MDA-MB-435 melanoma 99.1% | SW-620 colon 105% | MCF7 breast 98.6% | HCT-116 colon 109% | HCC-2998 colon 108% | KM12 colon 103%

O=C1/C(=C\c2ccc(Br)cc2)CN(C(=O)c2ccccc2F)C/C1=C\c1ccc(Br)cc1
inactive: OVCAR-5 ovarian 69.4% | OVCAR-4 ovarian 18.2% | SK-OV-3 ovarian 27.2% | HS 578T breast 24.1% | NCI/ADR-RES ovarian 12.7% | T-47D breast 53.3%
active: RPMI-8226 leukemia -37.7% | OVCAR-8 ovarian 1.47% | IGROV1 ovarian -31.4% | OVCAR-3 ovarian -52.6% | MDA-MB-435 melanoma -44.9% | SW-620 colon -56.4% | MCF7 breast -33.5% | HCT-116 colon -76.1% | HCC-2998 colon -81.3%

CC(=O)[C@H]1CC[C@H]2[C@@H]3CCC4=CC(=O)C=C[C@]4(C)[C@H]3CC[C@]12C
inactive: RPMI-8226 leukemia 68% | OVCAR-8 ovarian 92.4% | OVCAR-5 ovarian 93.2% | OVCAR-4 ovarian 87.2% | SK-OV-3 ovarian 104% | IGROV1 ovarian 94.8% | OVCAR-3 ovarian 106% | HS 578T breast 96.2% | NCI/ADR-RES ovarian 98.4% | T-47D breast 86.8% | BT-549 breast 98% | SW-620 colon 108% | MCF7 breast 97.9% | HCT-116 colon 85.6% | HCC-2998 colon 99.2% | KM12 colon 107%

COc1cc(-c2cc(/C=C/C(=O)c3ccc(N)cc3)[nH]n2)cc(OC)c1OC
active: RPMI-8226 leukemia -26.5% | OVCAR-8 ovarian -53.4% | OVCAR-5 ovarian -15% | OVCAR-3 ovarian -45.9% | T-47D breast 5.11% | BT-549 breast -28.7% | MDA-MB-435 melanoma 6.15% | SW-620 colon -38.1% | HCT-116 colon -81.5% | HCC-2998 colon -75.4% | KM12 colon -35.1%
inactive: OVCAR-4 ovarian 26.8% | SK-OV-3 ovarian 27.2% | IGROV1 ovarian 18.1% | HS 578T breast 19.2% | NCI/ADR-RES ovarian 64.7%

Clc1ccc(-c2cn(-c3ccccc3)c(-c3ccccc3)n2)c(Cl)c1
inactive: RPMI-8226 leukemia 16% | OVCAR-5 ovarian 16.4% | SK-OV-3 ovarian 25.1% | NCI/ADR-RES ovarian 13.6% | HCC-2998 colon 13.7%
active: OVCAR-8 ovarian 9.55% | OVCAR-4 ovarian -100% | IGROV1 ovarian -26.3% | OVCAR-3 ovarian -84% | HS 578T breast -20.3% | T-47D breast -17.6% | BT-549 breast -12.7% | SW-620 colon -100% | MCF7 breast 5.1% | HCT-116 colon -100% | KM12 colon -88%

N#CC1=C(Nc2ccccc2Cl)SC(c2ccccc2O)NC1=O (stereo not drawn)
inactive: RPMI-8226 leukemia 97.1% | OVCAR-8 ovarian 111% | OVCAR-5 ovarian 105% | OVCAR-4 ovarian 111% | SK-OV-3 ovarian 116% | IGROV1 ovarian 102% | OVCAR-3 ovarian 127% | HS 578T breast 116% | NCI/ADR-RES ovarian 110% | T-47D breast 111% | BT-549 breast 111% | SW-620 colon 105% | MCF7 breast 105% | HCT-116 colon 109% | HCC-2998 colon 109% | KM12 colon 116%

N#Cc1ncc(-c2ccc(C(F)(F)F)cc2)c(NCc2cc(C(F)(F)F)cc(C(F)(F)F)c2)n1
active: RPMI-8226 leukemia -19.6% | T-47D breast 9.88% | MCF7 breast 8.58%
inactive: OVCAR-8 ovarian 30.6% | OVCAR-5 ovarian 57.3% | OVCAR-4 ovarian 21% | SK-OV-3 ovarian 62.6% | IGROV1 ovarian 40.6% | OVCAR-3 ovarian 11.4% | HS 578T breast 36% | NCI/ADR-RES ovarian 25.5% | BT-549 breast 21.8% | SW-620 colon 14.5% | HCC-2998 colon 45% | KM12 colon 10.2%

COc1cc(-c2nc(-c3nnc(-c4ccccc4Cl)o3)c3ccccn23)cc(OC)c1OC
inactive: RPMI-8226 leukemia 50.2% | OVCAR-8 ovarian 47.8% | OVCAR-5 ovarian 92.5% | OVCAR-4 ovarian 77.4% | SK-OV-3 ovarian 84.5% | IGROV1 ovarian 111% | OVCAR-3 ovarian 86.4% | HS 578T breast 83.1% | NCI/ADR-RES ovarian 66.4% | T-47D breast 61.4% | BT-549 breast 89.5% | SW-620 colon 104% | MCF7 breast 81.9% | HCT-116 colon 97% | HCC-2998 colon 94.7% | KM12 colon 80.5%

COc1ccc(-c2nc(-c3nc4ccc(Cl)cc4[nH]3)c3ccccn23)cc1
inactive: RPMI-8226 leukemia 49.3% | OVCAR-5 ovarian 82.5% | IGROV1 ovarian 84.8% | NCI/ADR-RES ovarian 33.6% | T-47D breast 64.7% | BT-549 breast 42.9% | SW-620 colon 75.2% | MCF7 breast 41.5% | HCC-2998 colon 69.3%
active: OVCAR-8 ovarian -27.1% | OVCAR-4 ovarian -77% | SK-OV-3 ovarian -47.8% | OVCAR-3 ovarian 8.15% | HS 578T breast -19.3% | HCT-116 colon 4.9%

O=[N+]([O-])c1ccc(Oc2cccnc2)c([N+](=O)[O-])c1
inactive: RPMI-8226 leukemia 25.4% | OVCAR-8 ovarian 91.7% | OVCAR-5 ovarian 93.6% | OVCAR-4 ovarian 50.2% | SK-OV-3 ovarian 104% | IGROV1 ovarian 92.2% | OVCAR-3 ovarian 66.2% | HS 578T breast 81.9% | NCI/ADR-RES ovarian 51.4% | T-47D breast 61.1% | BT-549 breast 72.3% | MDA-MB-435 melanoma 26.9% | MCF7 breast 46.7% | KM12 colon 56.8%
active: SW-620 colon 1.5%

CN(C)CCOc1nc2ccccc2c2c1-c1ccc(Cl)cc1C2=O
inactive: OVCAR-5 ovarian 18.3% | SK-OV-3 ovarian 11.5% | T-47D breast 11.9% | BT-549 breast 52.1%
active: RPMI-8226 leukemia -23.4% | OVCAR-8 ovarian 2.21% | OVCAR-4 ovarian -6.28% | IGROV1 ovarian -27.9% | OVCAR-3 ovarian -21.4% | HS 578T breast -13.3% | NCI/ADR-RES ovarian -6.87% | SW-620 colon -60.8% | MCF7 breast -38.7% | HCT-116 colon 1.69% | HCC-2998 colon -53.6% | KM12 colon -45.2%

COc1cc(-c2cc(/C=C/C(=O)c3ccc(F)c(F)c3)[nH]n2)cc(OC)c1OC
inactive: RPMI-8226 leukemia 22.6% | OVCAR-8 ovarian 58.1% | OVCAR-5 ovarian 76% | OVCAR-4 ovarian 40.1% | SK-OV-3 ovarian 90% | IGROV1 ovarian 73.1% | OVCAR-3 ovarian 49.6% | HS 578T breast 61.3% | NCI/ADR-RES ovarian 63.5% | T-47D breast 53.6% | BT-549 breast 94.2% | SW-620 colon 67.2% | MCF7 breast 48.3% | HCT-116 colon 29.3% | HCC-2998 colon 87.1% | KM12 colon 41%

C(CCCC1=NCCO1)CCCC1=NCCO1
inactive: RPMI-8226 leukemia 89.4% | OVCAR-8 ovarian 106% | OVCAR-5 ovarian 100% | OVCAR-4 ovarian 109% | SK-OV-3 ovarian 105% | IGROV1 ovarian 114% | OVCAR-3 ovarian 99.9% | HS 578T breast 99.3% | NCI/ADR-RES ovarian 104% | T-47D breast 109% | BT-549 breast 103% | MDA-MB-435 melanoma 109% | SW-620 colon 99.4% | MCF7 breast 102% | KM12 colon 103%

O=C(Nc1ccc(Cl)c(Cl)c1)Nc1c(Oc2ccc(Cl)c(Cl)c2)ccc(Cl)c1S(=O)(=O)O
inactive: RPMI-8226 leukemia 14.9% | OVCAR-8 ovarian 27.7% | OVCAR-5 ovarian 53.7% | OVCAR-4 ovarian 65.6% | SK-OV-3 ovarian 22.4% | IGROV1 ovarian 30.4% | T-47D breast 51.4% | SW-620 colon 23.6% | MCF7 breast 24.6% | HCT-116 colon 23.5% | HCC-2998 colon 25.2% | KM12 colon 33.2%
active: OVCAR-3 ovarian -9.85% | HS 578T breast -5.79% | NCI/ADR-RES ovarian 2.06% | MDA-MB-435 melanoma -31.4%

c1ccc(CSc2nnc3c4c5c(sc4nc(-c4cccnc4)n23)CCCCCC5)cc1
inactive: RPMI-8226 leukemia 20.1% | OVCAR-8 ovarian 20.3% | OVCAR-5 ovarian 95.2% | OVCAR-4 ovarian 27.3% | SK-OV-3 ovarian 71.2% | IGROV1 ovarian 77% | OVCAR-3 ovarian 36.4% | HS 578T breast 86.2% | NCI/ADR-RES ovarian 100% | T-47D breast 14% | MDA-MB-435 melanoma 19.1% | SW-620 colon 55.3% | MCF7 breast 37.6% | HCT-116 colon 29.3% | HCC-2998 colon 46.5% | KM12 colon 34.4%

NC(=S)N=Nc1c(O)c2ccccc2c2ccccc12
inactive: RPMI-8226 leukemia 58.7% | OVCAR-8 ovarian 36% | OVCAR-5 ovarian 107% | OVCAR-4 ovarian 73.6% | SK-OV-3 ovarian 92.3% | IGROV1 ovarian 68.9% | OVCAR-3 ovarian 29.9% | HS 578T breast 62% | NCI/ADR-RES ovarian 27.1% | T-47D breast 68.3% | SW-620 colon 47% | MCF7 breast 24.5% | HCT-116 colon 32% | HCC-2998 colon 98.6% | KM12 colon 92%
active: MDA-MB-435 melanoma -85.5%

COc1cc(NC(=O)CCSc2nc3ccc(Cl)cc3c(=O)n2Cc2ccccc2)cc(OC)c1OC
inactive: RPMI-8226 leukemia 42.5% | OVCAR-8 ovarian 73.9% | OVCAR-5 ovarian 88.8% | OVCAR-4 ovarian 61.5% | SK-OV-3 ovarian 82% | IGROV1 ovarian 101% | OVCAR-3 ovarian 93.4% | HS 578T breast 40.3% | NCI/ADR-RES ovarian 84.3% | BT-549 breast 73% | MDA-MB-435 melanoma 89% | SW-620 colon 86.2% | MCF7 breast 70% | HCT-116 colon 53% | HCC-2998 colon 100%

O=C(O)C(SC(C(=O)O)c1ccccc1)c1ccccc1 (stereo not drawn)
inactive: RPMI-8226 leukemia 102% | OVCAR-8 ovarian 110% | OVCAR-5 ovarian 106% | OVCAR-4 ovarian 102% | SK-OV-3 ovarian 99.7% | IGROV1 ovarian 115% | OVCAR-3 ovarian 114% | HS 578T breast 113% | NCI/ADR-RES ovarian 106% | BT-549 breast 101% | MDA-MB-435 melanoma 116% | SW-620 colon 107% | MCF7 breast 96.3% | HCT-116 colon 106% | HCC-2998 colon 103% | KM12 colon 113%

COc1cccc(C(=O)Nc2ccc(CN3CCc4nc5cc(OC)c(OC)cc5cc43)cc2)c1
inactive: RPMI-8226 leukemia 40% | OVCAR-8 ovarian 46.8% | OVCAR-5 ovarian 64.8% | OVCAR-4 ovarian 57.1% | SK-OV-3 ovarian 74.2% | IGROV1 ovarian 31.8% | OVCAR-3 ovarian 53.1% | HS 578T breast 61.2% | NCI/ADR-RES ovarian 47.1% | BT-549 breast 65% | MDA-MB-435 melanoma 39.5% | SW-620 colon 59% | MCF7 breast 12% | HCT-116 colon 38.9% | HCC-2998 colon 14.1% | KM12 colon 16.4%
